# A number with no mark means an inactive call.
# Assays:
# Assay in all cases: log2 ratio of Biotin-Ahx-Ub-VS probe labelling (fragment/DMSO); higher = less target engagement (more negative = stronger competition), active = hit call of the paper (q ≤ 0.05, log2 ratio ≤ -1)
# Conditions in all cases: compound concentration: 200 uM; treatment time: 3 h
# ALG13 = target: T1, ALG13 (UniProt Q9NP73)
# T1 sequence (whole entry): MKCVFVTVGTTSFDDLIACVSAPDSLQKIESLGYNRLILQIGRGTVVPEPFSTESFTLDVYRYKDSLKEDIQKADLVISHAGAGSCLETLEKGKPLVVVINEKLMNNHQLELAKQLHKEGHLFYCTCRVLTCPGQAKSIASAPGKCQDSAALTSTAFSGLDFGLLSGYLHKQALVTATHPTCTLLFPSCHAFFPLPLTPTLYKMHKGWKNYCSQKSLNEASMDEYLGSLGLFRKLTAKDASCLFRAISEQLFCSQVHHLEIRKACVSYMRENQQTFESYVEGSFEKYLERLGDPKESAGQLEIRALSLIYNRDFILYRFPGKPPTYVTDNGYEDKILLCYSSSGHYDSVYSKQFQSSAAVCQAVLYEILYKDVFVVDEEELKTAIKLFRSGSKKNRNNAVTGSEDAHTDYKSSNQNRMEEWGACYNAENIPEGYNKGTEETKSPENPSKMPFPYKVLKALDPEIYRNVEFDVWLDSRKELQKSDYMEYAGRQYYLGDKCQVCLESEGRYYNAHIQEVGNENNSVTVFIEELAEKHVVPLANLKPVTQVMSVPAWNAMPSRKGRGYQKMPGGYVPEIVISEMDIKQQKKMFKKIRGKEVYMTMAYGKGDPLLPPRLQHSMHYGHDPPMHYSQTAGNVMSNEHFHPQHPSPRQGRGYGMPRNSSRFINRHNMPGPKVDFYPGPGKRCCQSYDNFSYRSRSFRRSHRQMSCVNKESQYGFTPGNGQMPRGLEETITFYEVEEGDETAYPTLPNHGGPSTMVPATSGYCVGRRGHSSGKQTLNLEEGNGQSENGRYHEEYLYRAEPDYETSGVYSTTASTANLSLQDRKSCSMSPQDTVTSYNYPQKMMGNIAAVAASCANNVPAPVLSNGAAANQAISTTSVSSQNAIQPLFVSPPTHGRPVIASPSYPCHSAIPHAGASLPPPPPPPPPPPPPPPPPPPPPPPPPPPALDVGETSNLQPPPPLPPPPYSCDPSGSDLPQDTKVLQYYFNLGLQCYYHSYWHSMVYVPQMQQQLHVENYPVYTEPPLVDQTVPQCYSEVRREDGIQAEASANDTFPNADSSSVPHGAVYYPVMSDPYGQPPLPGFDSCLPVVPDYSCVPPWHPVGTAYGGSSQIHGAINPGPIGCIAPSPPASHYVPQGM
# How it was run: (§1)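 HEK293T lysate (495 µg per sample, in Tris/CHAPS/IGEPAL buffer with protease inhibitors) was exposed in triplicate for 3 h to fragment at 200 µM or to vehicle, then to Biotin-Ahx-Ub-VS at 0.5 µM final for 1 h. Labelled DUBs were enriched on NeutrAvidin, digested with LysC and trypsin, and analysed by diaPASEF LC-MS/MS. Spectronaut label-free quantities were normalised to the global median, and values are average log2 ratios of fragment over vehicle from an unpaired t-test. Only proteins with ≥2 unique peptides were used.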
# ATXN3 = ATXN3 (UniProt P54252)
# Chain of ATXN3 (P54252 whole entry): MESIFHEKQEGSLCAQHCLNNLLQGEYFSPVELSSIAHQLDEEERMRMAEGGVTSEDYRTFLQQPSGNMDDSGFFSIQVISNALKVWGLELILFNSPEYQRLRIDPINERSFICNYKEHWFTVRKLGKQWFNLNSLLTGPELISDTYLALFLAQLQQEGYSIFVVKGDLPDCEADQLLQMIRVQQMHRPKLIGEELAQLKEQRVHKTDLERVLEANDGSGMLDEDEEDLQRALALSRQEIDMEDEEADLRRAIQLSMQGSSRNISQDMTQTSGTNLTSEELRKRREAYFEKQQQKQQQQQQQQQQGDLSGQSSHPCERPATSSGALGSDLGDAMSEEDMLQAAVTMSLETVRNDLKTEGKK
# How it was run: as §1
# BAP1 = target: T2, BAP1 (UniProt Q92560)
# T2 sequence (whole entry): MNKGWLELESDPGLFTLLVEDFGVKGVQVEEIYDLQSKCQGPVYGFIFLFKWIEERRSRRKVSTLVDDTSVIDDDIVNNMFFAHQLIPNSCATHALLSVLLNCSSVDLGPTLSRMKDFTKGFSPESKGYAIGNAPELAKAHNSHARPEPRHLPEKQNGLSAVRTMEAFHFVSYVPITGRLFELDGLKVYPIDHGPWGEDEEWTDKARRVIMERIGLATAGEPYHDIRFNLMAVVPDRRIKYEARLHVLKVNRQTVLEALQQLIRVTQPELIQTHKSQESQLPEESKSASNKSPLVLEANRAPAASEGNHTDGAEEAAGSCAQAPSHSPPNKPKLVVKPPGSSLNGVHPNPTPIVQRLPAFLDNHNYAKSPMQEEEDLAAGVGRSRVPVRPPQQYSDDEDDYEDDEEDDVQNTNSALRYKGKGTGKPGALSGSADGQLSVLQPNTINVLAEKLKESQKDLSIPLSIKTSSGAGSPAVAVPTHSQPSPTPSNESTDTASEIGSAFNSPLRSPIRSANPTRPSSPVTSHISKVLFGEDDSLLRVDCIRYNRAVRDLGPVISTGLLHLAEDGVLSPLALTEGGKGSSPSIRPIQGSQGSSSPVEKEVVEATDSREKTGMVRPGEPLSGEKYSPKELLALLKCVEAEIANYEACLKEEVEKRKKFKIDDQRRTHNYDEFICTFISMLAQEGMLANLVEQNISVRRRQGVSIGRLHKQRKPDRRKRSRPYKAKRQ
# How it was run: as §1
# EIF3F = EIF3F (UniProt O00303)
# Chain of EIF3F (O00303 whole entry): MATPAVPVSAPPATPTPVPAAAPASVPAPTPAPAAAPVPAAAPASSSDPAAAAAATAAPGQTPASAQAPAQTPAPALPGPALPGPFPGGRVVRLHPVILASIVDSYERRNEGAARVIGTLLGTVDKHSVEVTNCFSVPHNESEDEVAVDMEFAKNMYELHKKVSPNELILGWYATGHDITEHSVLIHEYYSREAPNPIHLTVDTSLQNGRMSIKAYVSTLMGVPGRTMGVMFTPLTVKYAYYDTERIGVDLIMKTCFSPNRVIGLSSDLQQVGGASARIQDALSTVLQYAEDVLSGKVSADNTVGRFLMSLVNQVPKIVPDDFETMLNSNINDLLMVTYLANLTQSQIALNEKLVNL
# How it was run: as §1
# EIF3H = EIF3H (UniProt O15372)
# Chain of EIF3H (O15372 whole entry): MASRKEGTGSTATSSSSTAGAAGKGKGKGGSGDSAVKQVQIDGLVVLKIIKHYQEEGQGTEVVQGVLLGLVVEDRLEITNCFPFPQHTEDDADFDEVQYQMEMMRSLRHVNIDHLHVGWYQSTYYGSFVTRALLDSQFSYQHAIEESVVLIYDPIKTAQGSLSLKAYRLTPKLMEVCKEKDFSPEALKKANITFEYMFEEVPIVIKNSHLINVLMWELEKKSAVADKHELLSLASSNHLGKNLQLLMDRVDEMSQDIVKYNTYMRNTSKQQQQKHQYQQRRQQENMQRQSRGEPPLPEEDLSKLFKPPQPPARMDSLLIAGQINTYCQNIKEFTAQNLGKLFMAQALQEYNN
# How it was run: as §1
# FAM105A = target: T3, FAM105A (UniProt Q9NUU6)
# T3 sequence (whole entry): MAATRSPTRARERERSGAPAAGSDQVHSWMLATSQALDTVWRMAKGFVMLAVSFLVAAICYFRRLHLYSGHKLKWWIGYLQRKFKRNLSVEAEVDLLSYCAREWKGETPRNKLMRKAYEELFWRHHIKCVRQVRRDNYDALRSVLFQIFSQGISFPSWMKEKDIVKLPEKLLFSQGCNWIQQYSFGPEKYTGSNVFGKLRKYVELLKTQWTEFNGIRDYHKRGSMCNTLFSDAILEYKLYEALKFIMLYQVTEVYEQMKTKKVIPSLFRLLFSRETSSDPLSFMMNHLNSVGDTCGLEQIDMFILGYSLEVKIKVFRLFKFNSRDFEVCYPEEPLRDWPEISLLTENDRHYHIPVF
# How it was run: as §1
# OTUB1 = OTUB1 (UniProt Q96FW1)
# Chain of OTUB1 (Q96FW1 whole entry): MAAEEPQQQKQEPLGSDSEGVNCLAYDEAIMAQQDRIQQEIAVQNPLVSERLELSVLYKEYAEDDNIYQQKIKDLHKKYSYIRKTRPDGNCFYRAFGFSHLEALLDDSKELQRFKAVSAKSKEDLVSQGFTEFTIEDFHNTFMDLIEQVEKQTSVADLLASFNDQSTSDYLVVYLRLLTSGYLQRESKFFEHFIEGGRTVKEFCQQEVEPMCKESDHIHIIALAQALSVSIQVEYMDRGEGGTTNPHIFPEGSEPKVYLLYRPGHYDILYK
# How it was run: as §1
# OTUD4 = target: T4, OTUD4 (UniProt Q01804)
# T4 sequence (whole entry): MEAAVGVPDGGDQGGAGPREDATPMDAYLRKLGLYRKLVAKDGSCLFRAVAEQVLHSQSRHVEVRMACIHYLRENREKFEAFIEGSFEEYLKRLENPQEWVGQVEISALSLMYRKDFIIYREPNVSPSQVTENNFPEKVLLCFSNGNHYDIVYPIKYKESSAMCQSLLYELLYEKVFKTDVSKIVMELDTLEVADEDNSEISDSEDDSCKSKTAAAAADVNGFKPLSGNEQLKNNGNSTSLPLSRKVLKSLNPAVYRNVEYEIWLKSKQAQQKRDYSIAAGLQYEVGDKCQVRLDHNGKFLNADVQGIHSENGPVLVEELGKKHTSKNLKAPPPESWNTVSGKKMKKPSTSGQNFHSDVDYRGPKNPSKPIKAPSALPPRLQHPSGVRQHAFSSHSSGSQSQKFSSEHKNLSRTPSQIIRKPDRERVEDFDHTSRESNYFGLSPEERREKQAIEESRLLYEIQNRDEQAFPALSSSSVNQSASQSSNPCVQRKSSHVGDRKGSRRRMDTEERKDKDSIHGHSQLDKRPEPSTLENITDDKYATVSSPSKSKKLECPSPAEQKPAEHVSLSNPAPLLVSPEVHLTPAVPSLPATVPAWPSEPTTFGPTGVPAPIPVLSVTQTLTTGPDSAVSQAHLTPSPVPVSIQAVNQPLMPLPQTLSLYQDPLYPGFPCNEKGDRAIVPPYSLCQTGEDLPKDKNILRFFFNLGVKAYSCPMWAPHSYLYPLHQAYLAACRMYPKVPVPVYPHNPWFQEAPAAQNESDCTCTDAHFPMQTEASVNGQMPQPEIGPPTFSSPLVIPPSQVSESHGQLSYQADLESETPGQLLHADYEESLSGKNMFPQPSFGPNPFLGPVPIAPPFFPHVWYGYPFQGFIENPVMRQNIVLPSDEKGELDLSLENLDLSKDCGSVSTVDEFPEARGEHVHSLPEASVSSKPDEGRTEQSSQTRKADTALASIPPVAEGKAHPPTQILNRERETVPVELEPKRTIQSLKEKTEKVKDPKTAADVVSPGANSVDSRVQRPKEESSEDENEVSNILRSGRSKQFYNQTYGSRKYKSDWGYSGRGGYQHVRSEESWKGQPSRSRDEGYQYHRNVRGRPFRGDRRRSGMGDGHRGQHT
# How it was run: as §1
# OTUD5 = target: T5, OTUD5 (UniProt Q96G74)
# T5 sequence (whole entry): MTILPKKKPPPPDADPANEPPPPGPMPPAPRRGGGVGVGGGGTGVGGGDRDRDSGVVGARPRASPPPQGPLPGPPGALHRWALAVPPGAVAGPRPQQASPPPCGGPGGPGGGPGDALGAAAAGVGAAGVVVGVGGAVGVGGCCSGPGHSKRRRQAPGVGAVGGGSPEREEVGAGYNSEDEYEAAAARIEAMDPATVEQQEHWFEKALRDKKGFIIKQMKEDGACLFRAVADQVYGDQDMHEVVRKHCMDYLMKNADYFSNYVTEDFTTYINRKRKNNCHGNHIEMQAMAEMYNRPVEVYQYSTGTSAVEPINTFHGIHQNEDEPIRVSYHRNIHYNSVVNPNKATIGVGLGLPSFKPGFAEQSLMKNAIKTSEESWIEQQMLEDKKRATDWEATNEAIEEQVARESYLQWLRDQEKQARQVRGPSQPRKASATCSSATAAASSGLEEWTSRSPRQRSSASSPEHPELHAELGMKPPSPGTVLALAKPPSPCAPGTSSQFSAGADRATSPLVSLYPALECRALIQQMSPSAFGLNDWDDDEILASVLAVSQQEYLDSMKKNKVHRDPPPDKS
# How it was run: as §1
smiles,measurement,setting,value
CC(NC(=O)CCl)c1cc2n(n1)CCCC2.Cl (centres undefined),log2 ratio of Biotin-Ahx-Ub-VS probe labelling,ALG13,0.164
same,log2 ratio of Biotin-Ahx-Ub-VS probe labelling,ATXN3,0.242
same,log2 ratio of Biotin-Ahx-Ub-VS probe labelling,BAP1,-1.36 (active)
same,log2 ratio of Biotin-Ahx-Ub-VS probe labelling,EIF3F,-0.359
same,log2 ratio of Biotin-Ahx-Ub-VS probe labelling,EIF3H,0.193
same,log2 ratio of Biotin-Ahx-Ub-VS probe labelling,FAM105A,-0.0943
same,log2 ratio of Biotin-Ahx-Ub-VS probe labelling,OTUB1,0.0152
same,log2 ratio of Biotin-Ahx-Ub-VS probe labelling,OTUD4,0.133
same,log2 ratio of Biotin-Ahx-Ub-VS probe labelling,OTUD5,-0.0818
